In ChEMBL document CHEMBL3433997, “St. Jude Leishmania screening dataset” (2016):

Experiments:
Assay type in all cases: functional
[1] = molecular target: Solute carrier family 2, facilitated glucose transporter member 1 (Homo sapiens) (UniProt P11166); assay: ST_JUDE_LEISH: Cytotoxicity at 2uM final concentration against transgenic Leishmania Mexicana promastigotes LmGLUT1 that are glucose transport deficient and complemented with the human glucose transporter GLUT1. Activity is measured by DNA content using SYBR green in vitro
[2] = molecular target: Hexose transporter 1 (Plasmodium falciparum) (UniProt O97467); assay: ST_JUDE_LEISH: Cytotoxicity at 2uM final concentration against transgenic Leishmania Mexicana promastigotes LmPfHT that are glucose transport deficient and complemented with the Plasmodium falciparum hexose transporter. Activity is measured by DNA content using SYBR green in vitro
[3] = molecular target: Glucose transporter (Leishmania mexicana) (UniProt O61059); assay: ST_JUDE_LEISH: Cytotoxicity at 2uM final concentration against transgenic Leishmania Mexicana promastigotes LmGT2 that are glucose transport deficient and complemented with the L. Mexicana glucose transporter 2. Activity is measured by DNA content using SYBR green in vitro

Sequence of Solute carrier family 2, facilitated glucose transporter member 1 (Homo sapiens) (P11166 whole entry): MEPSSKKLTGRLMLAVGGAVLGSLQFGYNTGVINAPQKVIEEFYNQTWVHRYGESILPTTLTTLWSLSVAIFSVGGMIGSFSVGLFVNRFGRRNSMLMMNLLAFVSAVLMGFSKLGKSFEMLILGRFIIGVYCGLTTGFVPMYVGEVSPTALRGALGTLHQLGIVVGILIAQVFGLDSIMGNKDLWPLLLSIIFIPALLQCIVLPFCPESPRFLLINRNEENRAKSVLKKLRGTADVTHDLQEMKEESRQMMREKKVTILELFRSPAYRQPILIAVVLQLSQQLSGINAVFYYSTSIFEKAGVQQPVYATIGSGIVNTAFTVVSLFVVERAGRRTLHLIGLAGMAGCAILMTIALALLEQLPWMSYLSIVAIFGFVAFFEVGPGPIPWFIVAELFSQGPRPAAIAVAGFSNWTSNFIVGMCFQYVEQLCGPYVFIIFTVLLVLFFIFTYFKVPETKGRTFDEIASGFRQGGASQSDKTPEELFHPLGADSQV

`Cc1cc(=NN=Cc2ccccc2Cl)c2cc(C(F)(F)F)ccc2[nH]1` was tested, and the inhibition [1] was -0.33%, the inhibition [2] was -0.65% and the inhibition [3] was 1.27%.

In the case of `CCc1ccc(OCCCON2C(=N)N=C(N)NC2(C)C)cc1`, the inhibition [1] is reported as -1.61%, the inhibition [2] is reported as 1.92% and the inhibition [3] is reported as 3.21%.

Work on `Cc1ccc(-n2cc(CNCCCn3ccnc3)c(-c3cccc(C)c3)n2)cc1` yielded an inhibition [1] of 4.3%, an inhibition [2] of 6.62% and an inhibition [3] of 3.71%.

`Cc1nc(N)nc(N)c1OCCCOc1ccccc1Br` was tested, and the inhibition [1] was 46.9%, the inhibition [2] was 61.8% and the inhibition [3] was 43.6%.

Work on `O=C(/C=C/c1ccc(Cl)c(Cl)c1)NCCCCCN1CCCN(C(=O)Nc2cccc(F)c2)CC1` yielded an inhibition [1] of 0.1%, an inhibition [2] of 0.29% and an inhibition [3] of 3.86%.

In the case of `CC(=O)c1sc2ccccc2c1O`, the inhibition [1] is reported as -1.09%, the inhibition [2] is reported as -1% and the inhibition [3] is reported as 1.24%.

`Cc1cccc2nc(-c3ccc(-c4cccc(NC(=O)Nc5ccc(Cl)cc5)c4)s3)[nH]c12` gave an inhibition [1] of 3.96%, an inhibition [2] of 3.55% and an inhibition [3] of 3.01%.

Work on `COc1ccc(C(=O)N[C@@H](CC(C)C)C(=O)NC2CC[C@@H](C)N(C(=O)Nc3ccc(Cl)cc3)CC2=O)cc1OCCN1CCOCC1` (some centres not stated) yielded an inhibition [1] of 2.44%, an inhibition [2] of 3.66% and an inhibition [3] of 5.16%.

For `COc1ccc(NC(=O)NC2CCN(CCCOc3cc(C)nc4ccccc34)CC2)cc1OC`, the inhibition [1] was 0.88%, the inhibition [2] was 1.97% and the inhibition [3] was -3.5%.

With `Cc1cc(CNCCCCCCCNCc2ccc(-c3ccccc3)cc2)ccc1O` the inhibition [1] was 0.67%, the inhibition [2] was 1.76% and the inhibition [3] was 1.05%.

Compound `COCCN1CCN(Cc2ccc(-c3ccc(-c4nc5cccc(C)c5[nH]4)s3)cc2)CC1` has an inhibition [1] of 8.84%, an inhibition [2] of 6.85% and an inhibition [3] of 4.87%.

With `COc1ccc(C2CC(=O)C3=C(C2)NC(C)=C(C(=O)OC2CCCC2)C3c2ccc(O)cc2)cc1OC` (configuration not stated) the inhibition [1] was -0.48%, the inhibition [2] was 0.53% and the inhibition [3] was 0.39%.

`Cn1cc(CN2CCCC(COC(c3ccc(F)cc3)c3ccc(F)cc3)C2)cn1` (configuration not stated) gave an inhibition [1] of 2.32%, an inhibition [2] of 1.9% and an inhibition [3] of 1.84%.

In the case of `O=S(=O)(c1cc(Cl)ccc1Cl)N1CCCCC(c2ccc(C(F)(F)F)cc2)=N1`, the inhibition [1] is reported as 0.47%, the inhibition [2] is reported as 2.66% and the inhibition [3] is reported as 5.01%.

`Cc1cc(NC(=O)NCCN2CCC(NC(=O)c3ccc(C(F)(F)F)cc3)CC2)c2ccccc2n1` gave an inhibition [1] of 0.67%, an inhibition [2] of 0.01% and an inhibition [3] of -0.57%.

`COc1ccc(CCNCCCCCCNCCc2ccc(Cl)cc2)c(Cl)c1OC` gave an inhibition [1] of 73.4%, an inhibition [2] of 16.7% and an inhibition [3] of 102%.

Work on `COc1ccc(CNC2CCN(C)CC2)cc1-c1ccc(S(=O)(=O)NCCc2ccccn2)s1` yielded an inhibition [1] of -2.94%, an inhibition [2] of -0.03% and an inhibition [3] of 0.29%.

`Nc1nc(N)c2c(CCc3ccc(Cl)c(Cl)c3)cccc2n1` gave an inhibition [1] of 10.7%, an inhibition [2] of 11.2% and an inhibition [3] of 8.14%.

`Cc1ncccc1-c1cccc2c(NC(=O)Nc3ccc4nccc(N5CCN(C)CC5)c4c3)cccc12` was tested, and the inhibition [1] was 4.96%, the inhibition [2] was 3.58% and the inhibition [3] was 1.71%.

`O=c1cc(NCCCNCc2sc(Br)nc2Br)[nH]c2ccccc12` gave an inhibition [1] of 3.62%, an inhibition [2] of 4.14% and an inhibition [3] of 4.34%.

Compound `O=C(NC1CCC(N2CCN(c3cccc4[nH]ccc34)CC2)CC1)c1cc2cccnc2[nH]1` (configuration not stated) has an inhibition [1] of 12%, an inhibition [2] of 13.2% and an inhibition [3] of 7.93%.

With `COc1ccc(CNC2CCN(C)CC2)cc1-c1ccc(S(=O)(=O)NC2CCC2)c(F)c1` the inhibition [1] was 0.83%, the inhibition [2] was 0.39% and the inhibition [3] was 1.91%.

Compound `COC(=O)C(NC(=O)NC1CCN(c2ccnc(Nc3ccc(F)cc3)n2)C1)c1ccccc1` (configuration not stated) has an inhibition [1] of -3.11%, an inhibition [2] of -1.97% and an inhibition [3] of -2.66%.

`CCNC(=O)N1CCN(c2nc(-c3ccccc3)nc(COC)c2Cc2ccc(C)cc2)CC1` was tested, and the inhibition [1] was 4.13%, the inhibition [2] was -1.41% and the inhibition [3] was 3.78%.

`CSc1c(CNCCCNc2cc(=O)c3ccccc3[nH]2)[nH]c2ccccc12` was tested, and the inhibition [1] was 5.89%, the inhibition [2] was 4.28% and the inhibition [3] was 4.96%.

`Cc1cc(C2CCN(CCCCNC(=O)c3ccc(NC(=O)c4ccc(Cl)cc4)cc3)CC2)c(C)cc1OCc1ccccn1` gave an inhibition [1] of 2.54%, an inhibition [2] of 2.64% and an inhibition [3] of 0.11%.

In the case of `O=[N+]([O-])c1nc(Br)n(Cc2ccc(Cl)cc2)n1`, the inhibition [1] is reported as 3.1%, the inhibition [2] is reported as 3.81% and the inhibition [3] is reported as 4.39%.

`CC1(C)N=C(N)N=C(N)N1c1cc(Cl)c(Cl)cc1Cl` was tested, and the inhibition [1] was -2.58%, the inhibition [2] was -2.74% and the inhibition [3] was -3.01%.

Compound `O=C(/C=C/c1ccc(Cl)c(Cl)c1)NCCCCCN1CCC(NC(=O)NC2CCCCCC2)CC1` has an inhibition [1] of -0.58%, an inhibition [2] of 1.53% and an inhibition [3] of 0%.

In the case of `CCc1c[nH]c2c(N3CCCS3(=O)=O)cc(C(=O)N[C@@H](Cc3ccccc3)[C@H](O)CNC(C)(C)CCCC(C)C)cc12`, the inhibition [1] is reported as 1.92%, the inhibition [2] is reported as 2.29% and the inhibition [3] is reported as 0.89%.

With `Cc1ccccc1C1CCN(C2CCC(NC(=O)c3cc4cc(C(C)C)ccc4[nH]3)CC2)CC1` (configuration not stated) the inhibition [1] was 1.91%, the inhibition [2] was 2.91% and the inhibition [3] was 1.43%.

`CN1CCN(c2nc(NCCNc3ccc([N+](=O)[O-])cc3)c3ccccc3n2)CC1` was tested, and the inhibition [1] was 0.92%, the inhibition [2] was 0.91% and the inhibition [3] was 0.54%.

Work on `CC(C)NC[C@@H](O)[C@H](Cc1ccccc1)NC(=O)c1cc2c3c(c1)c(C(C)C)cn3CCS(=O)(=O)N2C` yielded an inhibition [1] of 2.21%, an inhibition [2] of 2.85% and an inhibition [3] of 2.8%.

With `CCC(C)(C)n1c(C)cc2c3c(N)nc(N)nc3ccc21` the inhibition [1] was 71.7%, the inhibition [2] was 77.2% and the inhibition [3] was 63.6%.

With `Clc1cc(Cl)c2cc(CNCCCNc3ccc4ccccc4n3)[nH]c2c1` the inhibition [1] was 0.53%, the inhibition [2] was 0.95% and the inhibition [3] was 1%.

For `CCc1cc(NCc2ccncc2)nc(Nc2ccc(F)cc2)n1`, the inhibition [1] was 14.4%, the inhibition [2] was 6.44% and the inhibition [3] was 4.12%.

`CCCN(CCC)CCOc1ccc(C(O)(C#CC(O)(c2ccc(OCCN(CCC)CCC)cc2)c2cccc(Cl)c2)c2cccc(Cl)c2)cc1` (configuration not stated) gave an inhibition [1] of 7.1%, an inhibition [2] of 4.78% and an inhibition [3] of 2.38%.

Compound `CCNc1cc(C)nc(Nc2ccc(NC(=O)C3CCCC3)cc2)n1` has an inhibition [1] of 8.61%, an inhibition [2] of 6.7% and an inhibition [3] of 3.57%.

With `CCN1CCN(CCCNc2ccnc3cc(Cl)ccc23)CC1` the inhibition [1] was 0.93%, the inhibition [2] was 2.24% and the inhibition [3] was 2.15%.

`Cc1ccc(C(=O)Nc2ccc(-c3nc4ccccc4[nH]3)cc2)cc1S(=O)(=O)N1CCOCC1` gave an inhibition [1] of 2.29%, an inhibition [2] of 1.71% and an inhibition [3] of 0.77%.

Work on `COc1cc2nc(NCCCOC(C)C)n3nc(-c4ccccc4)nc3c2cc1OC` yielded an inhibition [1] of 11.4%, an inhibition [2] of 10.4% and an inhibition [3] of 7.73%.

With `CN1CCN(C(=O)CN2CCC3(CCC2=O)NC(=O)c2ccccc2O3)CC1` (configuration not stated) the inhibition [1] was 3.76%, the inhibition [2] was 5.1% and the inhibition [3] was 3.13%.

With `COC(=O)Nc1cc(C(F)(F)F)ccc1N1CCC(CNS(=O)(=O)c2ccc(OC)cc2)CC1` the inhibition [1] was 7.63%, the inhibition [2] was 4.92% and the inhibition [3] was 6.14%.

For `COc1cc(NC(=O)CCCCCCCCN2CCN(C)CC2)c2ncccc2c1`, the inhibition [1] was 1.29%, the inhibition [2] was -0.26% and the inhibition [3] was 0.86%.

`OC1CCCN(Cc2ccc(-c3cccc(-c4nc5cc(F)ccc5[nH]4)c3)cc2)C1` (configuration not stated) showed an inhibition [1] of 7.7%, an inhibition [2] of 7.1% and an inhibition [3] of 5.69%.

With `O=C(Nc1ccc(F)c(Cl)c1)c1cc([N+](=O)[O-])cc2cn[nH]c12` the inhibition [1] was -0.64%, the inhibition [2] was -0.66% and the inhibition [3] was -2.22%.

`CCCN1CCN(c2ccc(NS(=O)(=O)c3ccc(C(=O)Nc4ccc(Cl)cc4)cc3)cc2)CC1` gave an inhibition [1] of 0.49%, an inhibition [2] of 0.84% and an inhibition [3] of -2.28%.

Compound `Cc1cccc2nc(-c3ccc(-c4ccc(CN5CCN(c6cnccn6)CC5)cc4)s3)[nH]c12` has an inhibition [1] of 11.9%, an inhibition [2] of 9.41% and an inhibition [3] of 9.78%.

For `CCCCC#Cc1cnc2nc(N)[nH]c(=O)c2n1`, the inhibition [1] was 1.66%, the inhibition [2] was 1.03% and the inhibition [3] was 0.91%.
